Source: PubChem BioAssay (NCI)
This is part of a sample that, as a whole, favours compounds with a hit. Of some 83,000 tested, about 20% had one in any assay.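 96-well plates, one dose, 48 hours. Percent growth reported; active if below 10.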 Values without a mark were called inactive. Calls of active or inactive are those of the source.

What follows are compounds tested on HL-60(TB) leukemia (assay: NCI-60 one-dose screen, 48 h (100 = growth as untreated, 0 = no growth, -100 = all killed)). Settings: 10 µM unless noted.

Row | SMILES | growth
1 | CCCCCCCCCCCC(=O)NC(C)(C)C(=O)N1CCCC1C(=O)NC(C)(C)C(=O)NC(C)(C)C(=O)N1CCCC1C(=O)NC(C)(C)C(=O)NC(C)(C)C(=O)N1CCCC1C(=O)NC(C)C(=O)NCCC(=O)NC(C)C(=O)NC(C)(C)C(=O)NC(C)(C)C(=O)NC(C)(C)C(=O)NCCC(=O)NC(C)(C)C(=O)NC(C)(C)C(=O)NC(C)(C)C(=O)NC(C)C(=O)NCCC(=O)O (stereo not given) | -66.3% (active)
2 | O=C(N/N=C/c1ccc(Br)s1)c1[nH]c2ccc(Br)cc2c1-c1ccccc1 | -43.4% (active)
3 | O=C(CSc1nc2ccccc2c(=O)n1-c1ccccc1)Nc1cccc(C(=O)/C=C/c2ccccc2Cl)c1 | 108%
4 | CCOP(=O)(OCC)OC[C@]12CCC(C)(C)C[C@H]1C1=CC[C@@H]3[C@@]4(C)C/C(=C\c5cccnc5)[C@H](OP(=O)(OCC)OCC)C(C)(C)[C@@H]4CC[C@@]3(C)[C@]1(C)CC2 | -22.2% (active)
5 | N#C/C(=C\c1ccc2ccccc2c1)C(=O)Nc1sc2c(c1C#N)CCC2 | 103%
